Screening data (PubChem)
TcdB inh = inhibitors of Clostridioides difficile toxin B glycohydrolase; TcdB glycohydrolase enzymatic assay, plate reader; P18177; actives 0.24% (n = 350,000); AID 652162; inhibition, % at 9.99 µM; in the data active = inhibition above about 10%
Target sequence (P18177 whole entry, looked up): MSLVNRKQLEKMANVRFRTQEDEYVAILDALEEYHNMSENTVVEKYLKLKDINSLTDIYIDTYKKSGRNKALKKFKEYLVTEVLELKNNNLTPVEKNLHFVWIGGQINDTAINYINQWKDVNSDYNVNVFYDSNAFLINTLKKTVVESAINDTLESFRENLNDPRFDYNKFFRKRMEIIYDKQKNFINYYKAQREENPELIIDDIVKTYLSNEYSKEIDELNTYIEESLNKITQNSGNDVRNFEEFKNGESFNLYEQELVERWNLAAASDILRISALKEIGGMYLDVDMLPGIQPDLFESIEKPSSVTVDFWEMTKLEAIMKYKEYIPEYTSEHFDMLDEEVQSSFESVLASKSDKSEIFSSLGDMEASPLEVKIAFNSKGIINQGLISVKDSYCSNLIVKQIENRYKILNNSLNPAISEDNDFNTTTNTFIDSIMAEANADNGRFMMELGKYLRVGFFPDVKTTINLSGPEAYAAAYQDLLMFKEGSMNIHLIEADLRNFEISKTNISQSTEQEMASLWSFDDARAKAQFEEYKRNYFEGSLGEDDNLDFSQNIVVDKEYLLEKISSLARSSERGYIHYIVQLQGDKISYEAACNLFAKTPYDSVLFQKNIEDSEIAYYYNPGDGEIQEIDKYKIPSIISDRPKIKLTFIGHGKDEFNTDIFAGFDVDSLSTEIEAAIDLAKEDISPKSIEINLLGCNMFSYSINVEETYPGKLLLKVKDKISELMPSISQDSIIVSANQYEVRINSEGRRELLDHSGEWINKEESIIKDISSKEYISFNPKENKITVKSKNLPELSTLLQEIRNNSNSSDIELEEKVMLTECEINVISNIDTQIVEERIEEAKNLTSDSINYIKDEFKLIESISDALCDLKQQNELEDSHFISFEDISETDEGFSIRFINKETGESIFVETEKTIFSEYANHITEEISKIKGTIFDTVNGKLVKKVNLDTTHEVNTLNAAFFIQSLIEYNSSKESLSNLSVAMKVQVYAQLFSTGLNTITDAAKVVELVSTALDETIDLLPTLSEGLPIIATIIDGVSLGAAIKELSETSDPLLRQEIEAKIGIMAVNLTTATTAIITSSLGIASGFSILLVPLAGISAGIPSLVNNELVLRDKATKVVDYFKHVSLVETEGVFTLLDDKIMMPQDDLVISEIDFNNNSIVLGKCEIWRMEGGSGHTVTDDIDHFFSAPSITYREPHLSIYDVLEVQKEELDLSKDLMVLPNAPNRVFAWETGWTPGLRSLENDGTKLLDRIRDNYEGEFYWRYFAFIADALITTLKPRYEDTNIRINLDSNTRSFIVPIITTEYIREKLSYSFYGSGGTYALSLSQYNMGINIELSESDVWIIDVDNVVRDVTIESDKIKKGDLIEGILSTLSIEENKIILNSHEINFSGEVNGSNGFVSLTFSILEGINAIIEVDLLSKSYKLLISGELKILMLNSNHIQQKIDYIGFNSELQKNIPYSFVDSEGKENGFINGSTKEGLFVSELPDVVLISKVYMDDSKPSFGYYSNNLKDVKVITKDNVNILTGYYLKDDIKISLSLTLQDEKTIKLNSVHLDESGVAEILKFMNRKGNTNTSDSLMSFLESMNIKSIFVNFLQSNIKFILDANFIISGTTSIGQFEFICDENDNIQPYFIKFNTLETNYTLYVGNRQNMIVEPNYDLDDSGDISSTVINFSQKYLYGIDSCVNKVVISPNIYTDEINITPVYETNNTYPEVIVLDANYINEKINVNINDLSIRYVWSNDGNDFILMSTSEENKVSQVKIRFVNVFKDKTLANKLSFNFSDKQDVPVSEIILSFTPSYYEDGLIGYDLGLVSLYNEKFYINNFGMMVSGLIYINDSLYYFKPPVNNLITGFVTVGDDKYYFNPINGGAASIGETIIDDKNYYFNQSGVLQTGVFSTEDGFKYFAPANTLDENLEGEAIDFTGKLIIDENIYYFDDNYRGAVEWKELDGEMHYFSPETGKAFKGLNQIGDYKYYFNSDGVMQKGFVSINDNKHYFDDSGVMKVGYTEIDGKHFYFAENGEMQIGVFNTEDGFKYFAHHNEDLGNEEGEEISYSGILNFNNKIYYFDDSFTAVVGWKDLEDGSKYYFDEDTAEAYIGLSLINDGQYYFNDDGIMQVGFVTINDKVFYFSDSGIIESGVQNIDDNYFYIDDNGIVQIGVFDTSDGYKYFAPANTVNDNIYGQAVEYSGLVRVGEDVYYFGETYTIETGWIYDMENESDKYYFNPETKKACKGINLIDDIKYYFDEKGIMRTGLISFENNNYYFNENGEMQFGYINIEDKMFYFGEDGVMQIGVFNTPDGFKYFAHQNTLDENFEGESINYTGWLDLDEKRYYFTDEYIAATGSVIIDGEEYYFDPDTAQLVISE
Yp Topo-I inh = Y. pestis Topo-I inhibition via cleavage products; Y. pestis Topo-I cleavage product accumulation, plate reader; actives 0.064% (n = 360,000); AID 504884; activity, % at 10 µM; in the data active = activity above about 50%, passing the limit was not always enough
Mtb BioA inh = BioA (M. tuberculosis) enzyme inhibition. purified M. tuberculosis BioA enzyme, plate reader. inhibition, % at 9.99 µM. actives 0.096% (n = 360,000); in the data active = inhibition above about 40%
Numbers without * were called inactive; u = inconclusive; x = no result given; + = active, no number. Sampled rows, rich in hits. Any-hit rate of the full collection: about 0.32%.

SMILES | TcdB inh | Yp Topo-I inh | Mtb BioA inh
Nc1cc(=O)[nH]c(SCC(=O)Nc2ccccc2Sc2ccc(Cl)cc2)n1 | 10* | 2 | x
O=S(=O)(Nc1nc(-c2ccccc2)cs1)c1cccc(C(F)(F)F)c1 | 1 | 3 | 4
Cc1noc(C)c1S(=O)(=O)Nc1ccc2c(c1)C(=O)N([C@@H](C)CO)C[C@@H](C)[C@@H](CN(C)C(=O)CCC(F)(F)F)OCCCC[C@@H](C)O2 | -5 | x | -1
COCC(=O)N(C)C[C@@H]1Oc2ncc(-c3ccc(F)cc3)cc2C(=O)N([C@@H](C)CO)C[C@H]1C | 0 | x | -1
COC(=O)[C@H]1[C@H](CO)[C@H]2Cn3c(ccc(-c4ccccc4)c3=O)[C@H]2N1Cc1cccc(F)c1 | 0 | x | 31
COc1ccc(NC(=O)CSc2nccn2C)cc1S(N)(=O)=O | 11* | -6 | x
COc1ccc(-c2nc(CN3CCN(Cc4cccc(Cl)c4)CC3)c(C)o2)cc1 | 1 | 28 | 2
Cc1ccc(C)c(CSc2nnc(CCN)o2)c1 | x | -7 | 3
S=c1[nH]c(-c2ccccc2)cs1 | 17* | -3 | x
CCOC(=O)c1sc(N)c(C(N)=O)c1C | 2 | 6 | -2
Cc1ccc(C(=O)NC(=O)OCCn2c(C)cnc2[N+](=O)[O-])cc1 | 15* | 7 | x
CC(C)CC#Cc1cnc2c(c1)C(=O)N([C@H](C)CO)C[C@H](C)[C@@H](CN(C)S(=O)(=O)c1cccs1)O2 | 0 | x | -3
CCCCNC(=O)CC1S/C(=N/N=C/c2ccc(OC)cc2)NC1=O (stereo not drawn) | 1 | 4 | x
COCC(=O)N1CC[C@@H]2[C@H]1c1cc(-c3cccc(F)c3)ccc1N(C)[C@@H]2CO | 0 | x | x
COc1ccc(NC(=O)c2cc(S(=O)(=O)N3CCc4ccccc43)cn2C)cc1OC | 16* | 30 | 0
CC(C)NC(=O)N1CC[C@@H]2[C@@H](CO)N(C)c3ccc(-c4ccc(F)cc4)cc3[C@@H]21 | 12* | x | x
O=C(O)c1ccc2c(c1)N(Cc1cccc(F)c1)C(=O)CS2 | 21* | 3 | 0
O=C(NC1CCCCC1)N1CC(=O)N2[C@H](CO)[C@@H](c3ccc(/C=C/c4ccccc4)cc3)[C@@H]2C1 | 0 | x | x
CCNC(=O)C[C@@H]1CC[C@H]2[C@@H](COc3ccc(NS(=O)(=O)c4ccccc4C)cc3C(=O)N2C)O1 | 0 | x | 0
CSc1ccc(/C=N/NC(=O)CN2CCN(Cc3ccc(Cl)cc3)CC2)cc1 | -1 | 31 | x
Cc1ccc(Cn2c(SCC(=O)N3CC(=O)Nc4ccccc43)nc3ccccc3c2=O)cc1 | 0 | 37 | x
COC(=O)C1=C(c2ccc(F)cc2OCc2ccccc2)C[C@@H]2CC[C@H]1N2C(=O)N1CCCC1 | 10* | 13 | 1
CO[C@H]1CN(C)C(=O)c2cc(NC(=O)C3CCCC3)ccc2OC[C@@H](C)N(C)C[C@H]1C | 0 | x | 6
COCC(=O)N1C[C@@H]2[C@H](c3ccccc31)[C@H](CO)N2Cc1ccccc1Cl | 2 | x | 3
COc1ccc(/C=C/C(=O)c2ccc([N+](=O)[O-])o2)cc1OC | 1 | x | x
SMILES | TcdB inh | Yp Topo-I inh | Mtb BioA inh
O=C(c1cn(-c2ccccc2)nc1-c1ccncc1)n1nnc2ccccc21 | 100* | 5 | 1
Cn1cnc(S(=O)(=O)N2CC[C@@H]3[C@H]2c2cc(-c4cccc(F)c4)ccc2N[C@@H]3CO)c1 | 0 | x | x
CC(C)CC#Cc1cnc2c(c1)C(=O)N([C@@H](C)CO)C[C@H](C)[C@@H](CN(C)C(=O)CCN1CCCCC1)O2 | 0 | x | -1
CC(Oc1cccc(Cl)c1)C(=O)Nc1cc(S(=O)(=O)N2CCOCC2)ccc1N1CCCCC1 (stereo not drawn) | 1 | 71* | x
O=C(C[C@H]1C=C[C@H](NC(=O)C2CC2)[C@@H](CO)O1)Nc1ccccc1 | 0 | x | 0
O=C1NN=C2CCCCCCC12 (stereo not drawn) | 11* | 1 | -1
CC1(C)O[C@@H]2[C@H](O1)[C@@H](COS(=O)(=O)O)O[C@H]2n1c(=S)[nH]c2c(=O)[nH]c(N)nc21 | 12* | 0 | -7
COc1cccc(NC(=O)CN(C)C(=O)c2cccc(NS(=O)(=O)c3ccc(Br)cc3)c2)c1 | 1 | 12 | 1
O=C1Cc2cc(S(=O)(=O)NCc3ccccc3Cl)cc3c2N1CCC3 | 11* | 7 | 0
C[C@H]1CCCCO[C@@H](CN(C)C)[C@@H](C)CN([C@@H](C)CO)C(=O)c2cc(NS(=O)(=O)c3cccs3)ccc2O1 | 0 | x | 0
COc1cc2nc3n(c(=O)c2cc1OC)-c1cc2ccccc2cc1C(=O)NC3CC(C)C (stereo not drawn) | -1 | 29 | -2
O=C(c1ccc2c(c1)N(Cc1ccccc1)C(=O)c1ccccc1S2)N1CCCC1 | 34* | 18 | 2
CCOc1cc(NC(=S)NCC2CCCO2)c(OCC)cc1NC(=O)c1ccc(F)cc1 (stereo not drawn) | 19* | -6 | -1
Cc1cc(C(=O)N2CCCC(CO)(Cc3ccc(F)cc3)C2)c(C)o1 (stereo not drawn) | 0 | 9 | 3
CC(C)CC(NC(=O)C(CC(C)C)NC(=O)OC(C)(C)C)C(=O)O (stereo not drawn) | x | 3 | -1
CC(=NCCCn1ccnc1)c1c(-c2ccccc2)[nH]n(-c2nc3ccccc3s2)c1=O | x | 16 | 41*
CC[C@H](C)[C@H]1CNC(=S)N1CC1CCN(CCCC2CCCC2)CC1 | 13* | 8 | -3
O=C(OCn1nnc2ccccc2c1=O)c1ccco1 | 1 | 5 | -2
Cc1ccc(OCC(=O)NCCC2=CCCCC2)cc1 | x | -6 | 1
COc1ccc(S(=O)(=O)N2CCOCC2)cc1NC(=O)CSc1ccccc1 | 2 | 11 | 0
CC(C)C#Cc1cnc2c(c1)C(=O)N([C@@H](C)CO)C[C@@H](C)[C@H](CN(C)C(=O)Nc1cc(F)ccc1F)O2 | 1 | x | 3
CC(=O)c1cccc(NC2=NCC(C)S2)c1 (stereo not drawn) | 1 | -7 | -1
C=C1CC(/C=C/c2cc(OC)c(OC)c(OC)c2)OC1=O (stereo not drawn) | 1 | x | x
COc1ccccc1/C=N/NC(=O)CO | 3 | -1 | x
CC(C)CC(=O)N1CCN(Cc2ccc(Br)cc2)CC1 | 11* | 7 | -1
SMILES | TcdB inh | Yp Topo-I inh | Mtb BioA inh
COc1ccccc1/C=N/NC(=O)CC(=O)NCc1ccccc1 | 11* | 8 | 2
C[C@@H]1CCCCO[C@H](CN(C)C(=O)Nc2cccc3ccccc23)[C@H](C)CN([C@@H](C)CO)C(=O)c2cc(NS(=O)(=O)c3ccc(Cl)cc3)ccc2O1 | -2 | x | -3
O=C(CNC(=O)c1ccccc1Br)N/N=C/c1ccco1 | -8 | 12 | 5
COC(=O)C[C@H]1CC[C@@H]2[C@@H](COc3ccc(NC(=O)c4ccc(OC)cc4)cc3C(=O)N2C)O1 | 12* | x | 0
O=C1NC(Cc2ccccc2)c2nc3cc(F)ccc3c(=O)n2-c2cc3ccccc3cc21 (stereo not drawn) | 0 | u | -1
C#CCN(C[C@@H](CC(C)C)NC(=O)OC(C)(C)C)S(=O)(=O)c1ccc(Br)cc1F | 1 | 53* | 0
Oc1ccc(/C=N/N2CCN(Cc3ccccc3)CC2)cc1 | 18* | 4 | -1
CO[C@H]1CN(C)C(=O)c2cc(NC(=O)NC3CCCCC3)ccc2OC[C@@H](C)N(C)C[C@@H]1C | -1 | x | -5
